High-throughput results (PubChem)
In the library only some 1.6% were active in any assay of this set; here they are far more common.
OPRM1-OPRD1 inv: mu-delta opioid heterodimer inverse agonism; P35372+P41143; cell-based MOR-DOR heterodimer luminescence; inhibition, % at 9.3 µM; 0.21% of 340,000 active; AID 504357; in the data active = inhibition above about 22%, passing the limit was not always enough;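 note: 0% = cells with DMSO and 100% = wells without cells with DMSO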
HTR5A ag: counter-screen for OPRM1-OPRD1 agonists: human HTR5A agonism; P47898; 0.61% of 340,000 active; HTR5A agonist assay, luminescence, cell-based; activation, % at 9.3 µM; in the data active = activation mostly above about 9.5%, no sharp cut-off; inactive = mostly below about 7.6%;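 note: 0% = cells with vehicle only and 100% = reference agonist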
Target sequence (P47898 whole entry, looked up): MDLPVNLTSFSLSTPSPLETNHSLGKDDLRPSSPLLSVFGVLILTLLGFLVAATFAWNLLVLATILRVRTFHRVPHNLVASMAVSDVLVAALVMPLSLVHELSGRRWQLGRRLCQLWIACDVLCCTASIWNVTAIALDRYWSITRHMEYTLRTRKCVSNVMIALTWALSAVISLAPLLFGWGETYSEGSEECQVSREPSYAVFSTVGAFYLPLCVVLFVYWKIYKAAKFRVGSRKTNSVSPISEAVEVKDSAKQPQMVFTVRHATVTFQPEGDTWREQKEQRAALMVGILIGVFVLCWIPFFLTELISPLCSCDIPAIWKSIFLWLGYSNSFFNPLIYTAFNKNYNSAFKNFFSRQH
OPRM1-OPRD1 ag: OPRM1-OPRD1 heterodimerization agonism; P35372+P41143; cells, luminescence; activation, % at 9.3 µM; 0.3% of 340,000 active; in the data active = activation above about 18%;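 note: 0% = vehicle-treated cells and 100% = reference agonist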
HTR5A inv ag: HTR5A inverse agonism, opioid heterodimer counter-screen | inhibition, % at 9.3 µM | HTR5A cell line, luminescence | 0.083% of 340,000 active | P47898; in the data active = inhibition mostly above about 23%, no sharp cut-off; inactive = mostly below about 18%;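 note: 0% = cells with DMSO and 100% = no-cell wells with DMSO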
HTR2A ag: agonists of mouse serotonin 5-HT2A receptor (HTR2A). AID 624169. P35363. activation, % at 7.6 µM. CHO-K1 mHTR2A beta-arrestin complementation, luminescence; percent of 30 µM serotonin response. 0.66% of 360,000 active;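 active = activation above a run cutoff, the mean activation of all tested compounds plus 3 SD, cut at about 14% in these data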;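 note: 0% = plate median of compound wells and 100% = 30 µM serotonin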
Starred values were filed as active, the others as inactive; . = no result shown; ! = repeats disagree.

SMILES	OPRM1-OPRD1 inv	HTR5A ag	OPRM1-OPRD1 ag	HTR5A inv ag	HTR2A ag
O=C(NC1CCN(S(=O)(=O)c2ccccc2F)CC1)c1ccco1	-3.7	3.0	0.5	-9.0	-6.0
O=C(CN(c1ccc(F)cc1)S(=O)(=O)c1ccccc1)N1CCOCC1	22.9	7.5	-4.5	-18.0	3.7
CCCCCCCN(C(=O)CCl)c1cccc(C)c1	-426.3	84.4*	79.3*	-128.7	5.4
CCOC(=O)[C@H]1[C@H]2COc3ccc(C)cc3[C@@H]2N2C(=O)[C@@H](C)NC(=O)[C@@]12C	1.8	2.8	-0.3	2.8	-2.7
CC1CCN(c2nnc(-c3cccs3)c3ccccc23)CC1	-28.4	0.1	3.9	-0.2	-1.8
CC(C)N1CCCC(C)(C(=O)Nc2nc3ccccc3n2C)C1 (stereo not drawn)	.	.	.	.	1.2
O=C(CCc1nnc(CCCCc2ccccc2)o1)NCCC1CCCCO1 (stereo not drawn)	6.7	-4.1	-1.2	10.4	1.5
O=C1CCC(C(=O)Nc2cccc(C(F)(F)F)c2)N1 (stereo not drawn)	21.2	2.3	-4.6	-15.9	-2.2
CCCCn1c(N)c(N(CC(C)C)C(=O)c2oc3c(Cl)cccc3c2C)c(=O)[nH]c1=O	-1.4	-0.2	0.2	0.5	2.5
CCCCCCN(C(=O)CCl)c1ccccc1	-270.9	64.1*	52.9*	-7.2	3.1
COc1ccc(S(=O)(=O)N2CCOC23CCN(S(=O)(=O)c2c(C)cc(C)cc2C)CC3)cc1	-23.6	10.9*	3.6	7.8	0.6
CCN(CC)C(=O)CN1CCN(Cc2ccc3c(c2)OCO3)CC1	3.1	5.1	-0.7	-17.9	-6.4
CCc1ccc(-c2ccc(SCC(=O)Nc3nnc(C)s3)nn2)cc1	-38.2	4.2	7.9	3.1	1.9
CCN(CCNCC(O)COc1ccccc1C(C)C)c1cccc(C)c1 (stereo not drawn)	-78.2	8.8	17.3	-31.2	-8.3
O=C1c2ccccc2C(=O)N1Nc1ccc([N+](=O)[O-])cc1[N+](=O)[O-]	12.2	-9.5	-2.5	35.3*	-9.5
CC#CCN(Cc1ccco1)C(=O)c1ccc(OC2CCN(Cc3ccccn3)CC2)cc1	12.3	9.8*	-2.2	-30.2	-9.6
Cc1cc(CC(=O)O)n(C)c1C(=O)c1ccc(Cl)cc1	13.0	9.7*	-2.4	-40.3	-1.4
O=C(COC(=O)C1CCN(c2ccc(C(F)(F)F)cn2)CC1)Nc1ccc(F)cc1[N+](=O)[O-]	-37.2	8.6	7.2	-23.4	10.6
CC1(C)CC2(CCO1)OC(=O)CC2C(=O)Nc1ccc(Cl)cc1[N+](=O)[O-] (stereo not drawn)	3.5	0.3	-0.7	-47.6	0.4
O=C(c1ccc(-c2cccc(C(F)(F)F)c2)o1)N1CCCC(C(F)(F)F)C1 (stereo not drawn)	-32.6	11.5*	5.9	-28.7	5.9
Oc1ccccc1C1NN=C(c2ccccc2)S1 (stereo not drawn)	23.5	-0.9	-4.8	3.4	4.2
CC(=O)Nc1ccc(NC(=O)COc2cccc3c2OC(C)(C)C3)cc1	13.1	4.2	-2.4	6.4	0.3
Cc1ccc(C)c(NC(=S)NC(NC(=O)N(C)C)C(Cl)(Cl)Cl)c1 (stereo not drawn)	-11.5	2.9	1.8	-7.5	0.0
CC(C)c1ccccc1NC(=S)NC1CCN(Cc2ccccc2)CC1	-22.2	11.5*	3.3	4.7	-7.3
COc1cc(/C=N/N=C2/C(=O)Nc3ccccc32)cc(OC)c1O	0.8	-4.6	-0.1	32.9	-0.1
SMILES	OPRM1-OPRD1 inv	HTR5A ag	OPRM1-OPRD1 ag	HTR5A inv ag	HTR2A ag
Cc1ccc(C)c(OCCC(=O)NNC(=O)Cn2nc(C)cc2C)c1	6.1	12.4*	-1.2	-33.6	7.8
Cc1cccc(NS(=O)(=O)c2cccc3cccnc23)n1	0.3	13.4*	-0.1	-40.0	9.1
CCC1(CC)SC(N)=NC1=O	9.3	0.0	-1.8	0.0	9.0
O=C(CN(Cc1ccccc1)S(=O)(=O)c1ccc(F)cc1)NCc1ccccn1	17.9	-0.7	-3.4	0.8	-4.6
O=C(c1cnccn1)N(Cc1cccs1)C1(C(=O)NC2CCCCC2)CCCCC1	-21.3	-1.4	3.9	-9.7	-0.4
CC(C)CC1(C)NC(=O)N(CC(=O)N2C(C)CCCC2C)C1=O (stereo not drawn)	8.3	13.1*	-2.2	2.9	-3.4
N#Cc1ccccc1OCC(=O)Nc1c(C(=O)C2CC2)oc2ccccc12	-13.7	14.2*	2.4	-41.3	-4.2
Cc1ccc(-c2csc3ncnc(-n4nnc5ccccc54)c23)cc1C	-7.5	-3.2	1.2	8.6	-2.6
CC(Sc1ccc(Cl)cc1)C(=O)Nc1ccc2c(c1)OCO2 (stereo not drawn)	11.7	-3.5	-2.2	23.0	-4.0
Nc1ccc2c(c1)C(=O)c1ccc(N)cc1-2	1.4	-3.5	-0.3	13.6	-1.7
COc1ccc(/C(N)=N/OC(=O)c2c(-c3ccccc3Cl)noc2C)cc1OC	-67.2	12.2*	12.2	-29.0	-4.9
O=C(NCCNc1ccc([N+](=O)[O-])cc1C(F)(F)F)c1cccc(F)c1	-9.3	13.8*	1.8	5.5	-5.3
O=C(CCNS(=O)(=O)c1cccc(C(F)(F)F)c1)NCc1ccco1	15.3	1.8	-3.7	-5.0	0.6
C[C@H](CO)N1C[C@H](C)[C@@H](CN(C)S(=O)(=O)c2ccc(F)cc2)Oc2ccc(NC(=O)c3ccncc3)cc2C1=O	13.7	9.5*	-2.4	4.2	7.1
NS(=O)(=O)c1ccc(NC(=O)COC(=O)c2cn(-c3ccccc3)nc2-c2ccc(F)cc2)cc1	-18.7	11.7*	3.6	-42.8	4.7
COC(=O)/C=C1\OC(c2ccccc2)c2ccccc21 (stereo not drawn)	.	.	.	.	6.4
COc1ccccc1C(CNC(=O)c1ccc(NS(=O)(=O)c2ccc(F)c(C)c2)cc1)N1CCCC1 (stereo not drawn)	7.9	3.9	-1.2	-7.5	-10.1
CC1CCN(CCCn2c(=S)[nH]c3c(sc4ccc([N+](=O)[O-])cc43)c2=O)CC1	-7.7	9.7*	1.5	-27.3	1.3
N/C(=N\OC(=O)c1ccc2ccccc2c1)c1ccccc1Cl	-89.4	29.2*	22.0*	-74.9	2.9
CC1CC(=O)C(C(C2=C(O)CC(C)CC2=O)c2ccccc2)=C(O)C1 (stereo not drawn)	-0.9	9.3*	0.2	-38.2	-1.0
O=C(Cc1ccsc1)NCC(=O)Nc1ccccc1Br	12.6	5.6	-3.3	-9.6	-5.6
Cc1ccc2c(C)c(C(=O)N(C)Cc3nccn3C)oc2c1C	22.1	-0.8	-6.7	-4.6	0.1
COc1ccc(NC2CCCN(C(=O)CCCN3CCCCC3=O)C2)cc1 (stereo not drawn)	8.9	3.3	-1.7	-12.5	5.5
Cc1nn(-c2ccc(Cl)cc2)c(=O)c2ccccc12	17.0	-4.2	-3.3	10.3	-2.2
COc1ccc2c(c1)CC/C2=N\OC(=O)c1cccc(C)c1	-33.4	13.8*	6.9	-1.1	-1.4
CC1(C)CC(=O)c2cc3c(N)c(C(=O)NCc4ccccc4)sc3nc2C1	-2.8	10.9*	0.5	-38.7	-0.1
O=C(CSc1nnc(-c2ccccc2)n1-c1ccc(Cl)cc1)N/N=C/c1ccccc1C(=O)O	-4.8	11.9*	0.9	-15.3	1.9
